# Bioassay records as filed in PubChem.
# FBW7 act: human FBW7 E3 ligase activation, primary screen. AlphaScreen FBW7–phospho-cyclin E peptide binding, activator screen. normalized activity (activation), % at 26.1 µM. 650,000 tested, 0.13% active; in the data active means normalized activity above about 1.9%;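 further: purified mutant Fbw7 with reduced substrate affinity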
# TEAD-YAP block: TEAD-YAP interaction inhibition | inhibition, % at 9.12 µM | HEK-TIYL cells, TEAD-Gal4/YAP UAS-luciferase luminescence | 640,000 tested, 1.4% active; in the data active means inhibition above about 32%;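 further: 0% = median of test compound wells and 100% = reference inhibitor wells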
# GPR151 activ: activates the human receptor GPR151; 650,000 tested, 1% active; PathHunter beta-arrestin GPR151 cells, luminescence; Q8TDV0; activation, % at 11.2 µM; in the data active means activation above about 4.9%;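 further: 0% = median of compound wells and 100% = cells with positive control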
# MITF primary: blocks human microphthalmia-associated transcription factor | inhibition, % at 2.6 µM | 650,000 tested, 0.91% active | O75030 | AlphaScreen MITF homodimerization, bead proximity signal; in the data active means inhibition above about 50%;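 further: 0% = vehicle wells with protein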
# Target sequence (O75030 whole entry, looked up): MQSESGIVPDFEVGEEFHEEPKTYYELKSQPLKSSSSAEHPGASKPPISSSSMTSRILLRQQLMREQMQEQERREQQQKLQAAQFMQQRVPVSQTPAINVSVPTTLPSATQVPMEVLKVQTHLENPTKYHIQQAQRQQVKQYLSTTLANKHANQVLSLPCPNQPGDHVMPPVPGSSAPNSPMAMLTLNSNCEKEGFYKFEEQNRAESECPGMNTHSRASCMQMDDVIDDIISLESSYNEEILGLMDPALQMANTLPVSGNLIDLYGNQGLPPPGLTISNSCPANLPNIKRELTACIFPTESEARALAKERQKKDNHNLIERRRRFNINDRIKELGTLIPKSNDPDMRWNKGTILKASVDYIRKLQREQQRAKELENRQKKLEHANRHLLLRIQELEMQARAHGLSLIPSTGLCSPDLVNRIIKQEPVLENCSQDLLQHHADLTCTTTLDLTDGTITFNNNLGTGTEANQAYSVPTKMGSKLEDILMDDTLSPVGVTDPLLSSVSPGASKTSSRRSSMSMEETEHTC
# MITF confirm: confirmation of human MITF inhibitors. shares compounds with MITF primary. AlphaScreen MITF homodimerization, biotin/His-MITF beads. inhibition, % at 2.6 µM. 4,700 tested, 16% active. AID 1259372;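 active means inhibition above a cutoff derived from the DMSO control wells, cut at about 28% in these data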;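 further: 0% = MITF dimer wells with DMSO only; inhibitors lower the bead chemiluminescence by keeping MITF from dimerizing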
# AS interf DR: optically interferes with AlphaScreen signal in dose response | shares compounds with MITF primary | AlphaScreen optical interference counterscreen, cell-free | IC50, µM | 480 tested, 6% active | AID 1259373; call rule not given here
# AS interf ctr: counter-screen: compounds optically interfering with AlphaScreen; AID 1259376; inhibition, % at 2.6 µM; 4,700 tested, 7.6% active; LysRS AlphaScreen counterscreen, signal interference, triplicate; shares compounds with MITF primary;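 active means inhibition above a cutoff derived from the DMSO control wells, cut at about 30% in these data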
# * marks the source's active call; other numbers are inactive results; . = not tested or not shown; ! = a repeat was not active. A selection: hits, their analogues and other compounds. The true share with any hit is near 3.4%.
SMILES,FBW7 act,TEAD-YAP block,GPR151 activ,MITF primary,MITF confirm,AS interf ctr,others
Cc1cc(N2CCN(C)CC2)nc2ccc(NC(=O)NCc3cccs3)cc12,0,-6,1,2,.,.,
CC1(C)OC(=O)N(n2cnnc2)C1(C)O (stereo not given),0,5,-1,1,.,.,
CCOc1ccc2nc(S/C=C(\c3ccccc3)[N+](=O)[O-])sc2c1,0,-27,1,-1,.,.,
O=C(CSc1ccc(-c2cccnc2)nn1)NCc1ccccc1,0,8,0,51*,5,-3,
COc1ccc(Nc2nc(Cl)nc3ccccc23)c(OC)c1,0,17,0,10,.,.,
O=C(NCC1COc2ccccc2O1)c1cnc(N2CCN(c3ncccn3)CC2)c2ccccc12 (stereo not given),0,23,1,-12,.,.,
CC(C(=O)N1c2ccccc2CC1C)N1CCN(S(=O)(=O)c2ccccc2F)CC1 (stereo not given),0,17,0,75*,5,13,
FC(F)(F)c1ccc(-c2noc(-c3cc(-c4ccc(Cl)cc4)nc4ccccc34)n2)cc1,1,-10,1,56*,-11,-12,
Cc1ccc(N=C2NC(=O)CC(C(=O)Nc3ccc(Cl)cc3)S2)cc1C (stereo not given),0,6,1,78*,9,6,
Cc1ccc(S(=O)(=O)N2CCCCC2CCNC(=O)C(=O)NC2CCCC2)cc1 (stereo not given),0,4,4,0,.,.,
O=C(NC1CCN(C(=O)Nc2cccc(Cl)c2)CC1)C1CCCCC1,0,-6,-1,-10,.,.,
Cc1cc(F)c(F)cc1C(=O)N1CCN(c2cc(C)c([N+](=O)[O-])cc2F)CC1,0,-7,1,6,.,.,
Cc1cc(Br)ccc1OCC(=O)NCCN(C)C,0,8,2,9,.,.,
Cc1ccc2[nH]c(=O)c(CN(CCCO)C(=O)c3ccco3)cc2c1,0,-3,0,7,.,.,
Oc1c(C=Nc2ccc(Cl)cc2)sc2ccccc12,0,10,0,16,.,.,
O=C(CN1CCN(Cc2cn3ccccc3n2)CC1)c1ccco1,0,1,1,54*,11,18,
CCOc1ccc(CN2CCN(S(C)(=O)=O)CC2)cc1,0,5,0,66*,-5,-2,
CCc1cccc(OCCn2ccnc2)c1,0,-3,0,54*,4,6,
CC(C)CC(NC(=O)c1ccccc1)C(=O)OCC(=O)c1ccccc1 (stereo not given),0,-9,1,-11,.,.,
CN(C)CCOc1ccc2ccccc2c1,0,0,0,76*,-17,-3,
CCOc1ccc(OCCCNC(C)(C)C)cc1,0,2,-1,69*,6,7,
CCOc1cc(CN2CCN(Cc3cc(OC)ccc3OC)CC2)ccc1OC,0,5,1,58*,8,10,
Cc1cc(Cl)c(OCCCN2CCN(C)CC2)c(Br)c1,0,-6,0,65*,-4,-6,
COc1ccccc1CCNc1nc(CN2CCN(C(C)C)CC2)nc2ccccc12,0,-2,-1,4,.,.,
O=C(NCc1ccccc1)C1CC12CCN(C(=O)CCCc1cccs1)CC2 (stereo not given),0,-33,1,62*,1,7,
SMILES,FBW7 act,TEAD-YAP block,GPR151 activ,MITF primary,MITF confirm,AS interf ctr,others
CC(=O)c1ccc(OCc2cc(C(=O)N(C)C(C)c3ccon3)no2)cc1 (stereo not given),0,2,-2,-19,.,.,
CCC(C)NCCCOc1ccc(Br)cc1C (stereo not given),0,8,2,57*,-3,-3,
COCCNCC(=O)Nc1ccc(CN2CCCCC2)cc1,0,2,0,53*,14,13,
COC(=O)c1ccc(CN(c2ccccc2)S(=O)(=O)c2ccccc2)cc1,0,-1,0,2,.,.,
N#CCSc1nc2ccccc2c(=O)n1NC(=O)c1ccccc1,0,82*,-8,67*,2,10,
COCCCNc1nc2c(S(=O)(=O)c3ccccc3)nnn2c2ccccc12,0,-1,-1,6,.,.,
O=C1CCCN1CCCNc1nc(N2CCc3ccccc3C2)nc2c1ncn2CCN1CCCC1=O,0,11,-1,-3,.,.,
O=C(CN1CCN(CC(=O)c2ccco2)CC1)NCc1ccccc1Cl,0,-12,0,66*,9,18,
Cc1cccc(C)c1OCCCCn1ccnc1,0,6,0,70*,-5,-4,
CCc1nnc(NC(=O)/C=C/c2ccco2)s1,0,-34,1,0,.,.,
O=C1CCCC2=C1C(c1ccncc1)Nc1ccc(C(=O)c3ccccc3)cc1N2 (stereo not given),0,25,0,-11,.,.,
O=C1c2cccnc2C(=O)N1c1ccc(N2C(=O)c3cccnc3C2=O)c(Cl)c1,-1,-2,-1,70*,19,31*,
CC1=NN(C(=O)c2cc(O)cc(O)c2)C(O)(C(F)(F)F)C1 (stereo not given),0,1,1,-4,.,.,
CC(C)CCN1CCc2nnc(CCc3ccccc3)n2CC1,0,3,1,-7,.,.,
CC(=O)c1ccc(NC(=S)NNC(=O)CC#N)cc1,0,1,-2,93*,12,10,
Cc1ccccc1NC(=O)CN1CCN(CC(=O)c2ccco2)CC1,0,1,0,59*,27,19,
CC1CCC2C(=O)N(c3ccc(Cl)c(C(=O)O)c3)C(=O)C2C1 (stereo not given),0,-8,1,-4,.,.,
O=S(=O)(c1ccc2c(c1)OCCO2)N1CCN(c2cc(N3CCCC3)ncn2)CC1,0,-13,3,80*,8,19,
COc1ccc2c(C)cc(N3CCCN(C)CC3)nc2c1,0,8,1,62*,-2,-3,
CCC(=O)Nc1ccc(C(=O)/C=C/c2ccccc2OC)cc1,0,-22,2,21,.,.,
Cc1cc(OCCOCCN2CCOCC2)cc(C(C)C)c1,1,2,-3,65*,11,11,
O=C(CNC1CCCCC1)NC(c1ccccc1)c1ccccc1,0,-1,1,52*,12,9,
COc1cccc(CC(=O)NCC2CCC3(CCN(Cc4ccccn4)CC3)O2)c1 (stereo not given),0,11,0,-1,.,.,
O=C(COc1ccccc1F)OCCN1CCCC1,0,-8,-1,57*,6,6,
O=C(NCC1Cc2cc(-c3cnccn3)ccc2O1)c1cccc(N2CCCC2=O)c1 (stereo not given),1,5,-1,52*,19,15,
Cc1ccc(C(=O)NCc2n[nH]c(=S)n2-c2ccccc2Cl)cc1C,0,0,0,7,.,.,
COCCn1nnnc1C(c1ccc(Cl)cc1)N1CCSCC1 (stereo not given),0,-9,0,66*,10,12,
